# PubChem BioAssay
# Active and inactive are the calls of the source. Cut-off read from the data, not from the text of the source, unless noted: active = inhibition above about 80%; inactive = the rest.
# Experiments:
# [1] = compounds altering viability of human ES cells (AID 493140; call rule not given here;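 note: cells exposed to compounds for four days before counting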); conditions: human embryonic stem cell survival screen; stronger effect = higher value
# [2] = P. berghei load reduction in hepatocytes – cell-based, HepG2, luciferase luminescence, HepG2 viability, primary screen (AID 624349; in the data active = parasite load remaining mostly below about 12%, no sharp cut-off; inactive = mostly above about 10%;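 note: 100% = mean of DMSO negative control wells on the same plate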); conditions: P. berghei liver stage in HepG2, luciferase luminescence, concentration not given here; parasite load remaining: stronger effect = lower value; viability: measured here: HepG2 viability without parasites
# [3] = viability loss with induced miR-34 in A549 – imaging, A549 dox-inducible miR-34, nuclei and caspase counts, primary screen (AID 1347080;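 active = compounds whose cell count with miR-34 switched on is under 0.7 times the count with it off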); conditions: A549 miR-34 inducible, Hoechst nuclei count, 48 h
# [4] = MELAS cybrid and Rieske KO viability enhancers – cell-based, MELAS cybrids, Rieske KO mouse fibroblasts, CellTiter-Glo, primary screen (AID 1508586;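 active = mean z-score across replicates of 1.96 or higher in either the MELAS or the Rieske mutant cell line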;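 note: z relative to plate mean and SD of compound and empty wells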); conditions: low glucose
# [5] = growth inhibition, single agent or in combination, cell-based, chromothripsis tumors, cisplatin or BGB combos (AID 1671449); conditions: LFS_MB_P medulloblastoma cells;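 note: cells exposed for 96 hours; 0% = vehicle DMSO and 100% = killing by high DMSO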
# [6] = growth inhibition, single agent and combos, cell-based, chromothripsis tumors, cisplatin or BGB combos (AID 1671450); conditions: HDN33 neuroblastoma cells, stronger effect = higher value;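 note: cells exposed to compound for four days; 0% = vehicle DMSO and 100% = cell killing by high DMSO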
# [7] = growth inhibition, single agents and combos, ICB984, cell-based, cisplatin or BGB combos, synergistic combos for chromothripsis tumors (AID 1671451; call rule not given here;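 note: cells exposed for 96 hours before readout; 0% = vehicle DMSO and 100% = killing by high DMSO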); conditions: ICB984 medulloblastoma cells, drug combinations, stronger effect = higher value
# [8] = growth inhibition, single agents and combos, LFS_MB_1R, cell-based, cisplatin or BGB combos, synergistic combos for chromothripsis tumors (AID 1671452); conditions: LFS_MB_1R medulloblastoma cells, stronger effect = higher value;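 note: cells exposed for 96 hours before readout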
# [9] = growth inhibition, single agents and combos, HTB85, cell-based, BGB or cisplatin IC20 combos, synergistic combos for chromothripsis tumors (AID 1671453); conditions: HTB85 osteosarcoma cells, drug combinations, stronger effect = higher value;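 note: cells exposed for 96 hours before readout; 0% = vehicle DMSO and 100% = high DMSO killing control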
# [10] = growth inhibition, single agents and combos, CRL2098, cell-based, BGB or cisplatin IC20 combos, synergistic combos for chromothripsis tumors (AID 1671454); conditions: CRL2098 osteosarcoma cells, drug combinations, stronger effect = higher value;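 note: cells exposed for 96 h before readout; 0% = vehicle DMSO and 100% = killing by high DMSO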
# [11] = growth inhibition, single agents and combos, HD-MB03, cell-based, BGB or cisplatin IC20 combos, synergistic combos for chromothripsis tumors (AID 1671455; in the data active = inhibition above about 83%;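 note: 0% = vehicle DMSO and 100% = high DMSO as cytotoxic control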); conditions: HD-MB03 medulloblastoma cells, stronger effect = higher value
# [12] = growth inhibition, single agents and combos, UWB1.289, cell-based, BGB or cisplatin combos, synergistic combos for chromothripsis tumors (AID 1671456); conditions: UWB1.289 ovarian carcinoma cells, stronger effect = higher value;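 note: cells exposed to compound for four days; 0% = vehicle DMSO and 100% = killing by high DMSO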
# [13] = growth inhibition, single agents and combos, LFS_MB_2R, cell-based, cisplatin combos, synergistic combos for chromothripsis tumors (AID 1671457); conditions: LFS_MB_2R medulloblastoma cells, stronger effect = higher value;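 note: cells exposed to compound for four days before readout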
# [14] = growth inhibition, MDA-MB-436, cell-based, BGB or cisplatin combos, synergistic combos for chromothripsis tumors (AID 1671458; call rule not given here;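 note: cells exposed for 96 hours; 0% = vehicle DMSO and 100% = killing by high DMSO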); conditions: MDA-MB-436 breast carcinoma growth inhibition, drug combinations, stronger effect = higher value
# [15] = UWB1.289_BRCA1 ovarian cancer growth, cell-based, BGB or cisplatin combinations (AID 1671459); conditions: UWB1.289 BRCA1 ovarian carcinoma, drug combinations, stronger effect = higher value
# [16] = drug combination toxicity in non-malignant astrocytes – cell-based, BGB or cisplatin IC20 combos, cytotoxicity control for chromothriptic childhood tumor combination screen (AID 1671460); conditions: Human astrocytes, viability inhibition, drug combinations, at 0.5 µM, stronger effect = higher value;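 note: cells exposed to compounds for 96 hours before viability readout; 0% = vehicle and 100% = killing control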
# [17] = BT084 cell growth, single and combined drugs, ICGC_MB145, cisplatin and BGB IC40 combos (AID 1671461); conditions: BT084 medulloblastoma cells, drug combinations, stronger effect = higher value;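 note: cells exposed to drugs for 96 hours; 0% = vehicle DMSO and 100% = high DMSO full killing control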
# [18] = RCMB18 cell growth, single agent and combined, cisplatin and BGB IC40 combos (AID 1671462); conditions: RCMB18 medulloblastoma cells, stronger effect = higher value;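 note: cells exposed to compound for four days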
# [19] = CRL1545 cell growth, single agent and combined, cisplatin and BGB IC20 combos (AID 1671464); conditions: CRL1545 osteosarcoma cells, stronger effect = higher value;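 note: cells exposed to compound for 96 hours before readout; 0% = vehicle DMSO and 100% = high DMSO killing control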
# [20] = stronger effect = lower value, cell number ratio, induced over uninduced
# [21] = measured here: relative caspase fold change +Dox/-Dox
# [22] = measured here: total cells with miR-34 induction, stronger effect = lower value
# [23] = measured here: total cells without miR-34 induction
# [24] = MELAS cybrid survival, CellTiter-Glo 48 h, stronger effect = higher value
# [25] = Rieske KO mouse fibroblast survival, CellTiter-Glo 72 h
# [26] = measured here: combination with BGB IC40, at 0.05 µM
# [27] = measured here: with BGB IC20 combination, at 0.5 µM
# [28] = measured here: with cisplatin IC20 combination, at 0.5 µM
# [29] = measured here: combination with cisplatin, at 0.5 µM
# [30] = measured here: combination with cisplatin, at 5 µM
smiles,measurement,setting,value
CC1(C)S[C@@H]2[C@H](NC(=O)COc3ccccc3)C(=O)N2C1C(=O)O (stereo partly drawn) (tested in a mixture with another compound),survival,[1],4 (inactive)
same,parasite load remaining,[2],98.8% (inactive)
same,viability,[2],75.5%
same,fold change,[3]; [20],0.957 (inactive)
same,fold change,[3]; [21],0.818
same,cell count,[3]; [22],9020
same,cell count,[3]; [23],9430
same,z-score,[4]; [24],-0.168 (inactive)
same,z-score,[4]; [25],-0.00269
COc1ccccc1S(=O)(=O)Nc1ccc2c(c1)CN(C)C(=O)N2,fold change,[3]; [20],1.02 (inactive)
same,fold change,[3]; [21],0.364
same,cell count,[3]; [22],6410
same,cell count,[3]; [23],6310
same,z-score,[4]; [24],0.202 (inactive)
same,z-score,[4]; [25],-0.445
same,inhibition,"[5]; at 0.5 µM, stronger effect = higher value",-27% (inactive)
same,inhibition,"[5]; measured here: combination with BGB IC20, at 0.005 µM",-35.7%
same,inhibition,"[5]; measured here: combination with BGB IC40, at 0.005 µM",-46.6%
same,inhibition,[5]; [26],-41.2%
same,inhibition,"[5]; measured here: combination with cisplatin, at 0.5 µM, stronger effect = higher value",-73.8%
same,inhibition,"[5]; measured here: combination with cisplatin, at 5 µM, stronger effect = higher value",27.9%
same,inhibition,"[6]; BGB combo, at 5 µM",10.4%
same,inhibition,[6]; at 0.5 µM,-28.2% (inactive)
same,inhibition,"[6]; cisplatin combo, at 5 µM",19.3%
same,inhibition,[6]; [27],-28.2%
same,inhibition,[6]; [28],-25.5%
same,inhibition,"[6]; single agent, at 5 µM",26.1%
same,inhibition,"[7]; BGB IC20 combo, at 0.005 µM",0.625%
same,inhibition,"[7]; BGB IC40 combo, at 0.005 µM",-32.2%
same,inhibition,"[7]; BGB IC40 combo, at 0.05 µM",2.94%
same,inhibition,[7]; at 0.5 µM,-27.9% (inactive)
same,inhibition,"[7]; cisplatin combo, at 0.05 µM",-1.96%
same,inhibition,"[7]; cisplatin combo, at 0.5 µM",-28%
same,inhibition,"[7]; cisplatin combo, at 5 µM",-22.2%
same,inhibition,"[7]; measured here: 5 uM single agent, at 5 µM",-15.3%
same,inhibition,[8]; at 0.5 µM,-15.2% (inactive)
same,inhibition,[8]; [26],-24.6%
same,inhibition,[8]; [29],-10.4%
same,inhibition,[8]; [30],42.8%
same,inhibition,[9]; at 0.5 µM,-7.92% (inactive)
same,inhibition,"[9]; measured here: with BGB IC20, at 0.5 µM",9.14%
same,inhibition,"[9]; measured here: with BGB IC20, at 5 µM",38.2%
same,inhibition,"[9]; measured here: with cisplatin IC20, at 0.5 µM",-13.9%
same,inhibition,"[9]; measured here: with cisplatin IC20, at 5 µM",31.4%
same,inhibition,"[9]; single agent, at 5 µM",32.5%
same,inhibition,[10]; at 0.5 µM,-31.4% (inactive)
same,inhibition,"[10]; measured here: combination with BGB at IC20, at 0.5 µM",0.952%
same,inhibition,"[10]; measured here: combination with cisplatin at IC20, at 0.5 µM",-85.9%
same,inhibition,[11]; at 0.5 µM,-5.44% (inactive)
same,inhibition,"[11]; measured here: combo with BGB at IC20, at 0.5 µM",-9.22%
same,inhibition,"[11]; measured here: combo with cisplatin at IC20, at 0.5 µM",-6.26%
same,inhibition,[12]; at 0.5 µM,-14.3% (inactive)
same,inhibition,"[12]; measured here: inhibition with BGB combination, at 0.05 µM",-45%
same,inhibition,"[12]; measured here: inhibition with cisplatin combination, at 0.05 µM",-24.9%
same,inhibition,[13]; at 0.5 µM,-17.7% (inactive)
same,inhibition,[13]; [29],-4.41%
same,inhibition,[13]; [30],24.4%
same,inhibition,[14]; at 0.5 µM,-11.9% (inactive)
same,inhibition,"[14]; measured here: BGB combination, at 0.5 µM",-2.15%
same,inhibition,"[14]; measured here: BGB combination, at 5 µM",-5.52%
same,inhibition,"[14]; measured here: cisplatin combination, at 0.5 µM",-32.4%
same,inhibition,"[14]; measured here: cisplatin combination, at 5 µM",-10.1%
same,inhibition,"[15]; BGB combination, concentration series, at 5 µM",37.7%
same,inhibition,[15]; at 0.5 µM,-12% (inactive)
same,inhibition,"[15]; cisplatin combination, concentration series, at 5 µM",55.6%
same,inhibition,[16],9.7% (inactive)
same,inhibition,[16]; measured here: combo with BGB IC20,13.1%
same,inhibition,[16]; measured here: combo with cisplatin IC20,4.75%
same,inhibition,[17]; at 0.5 µM,-13.5% (inactive)
same,inhibition,"[17]; cisplatin combination, at 0.5 µM",-9.06%
same,inhibition,"[17]; cisplatin combination, at 5 µM",15.1%
same,inhibition,"[17]; measured here: BGB IC40 combination 0.05 uM, at 0.05 µM",-35.9%
same,inhibition,"[17]; single agent, at 5 µM",28.1%
same,inhibition,[18]; at 0.5 µM,-15.3% (inactive)
same,inhibition,"[18]; cisplatin combo, at 5 µM",7.58%
same,inhibition,"[18]; measured here: BGB IC40 combination, at 0.05 µM",-26.3%
same,inhibition,[18]; [29],-32.4%
same,inhibition,"[18]; single agent, at 5 µM",7.98%
same,inhibition,[19]; at 0.5 µM,-26.6% (inactive)
same,inhibition,[19]; [27],-39.9%
same,inhibition,[19]; [28],-21.9%
same,inhibition,"[19]; single agent, at 0.05 µM",-32%
same,inhibition,"[19]; single agent, at 5 µM",6.08%
